Results on 39 compounds are retold here after PubChem BioAssay (NCATS).

Each structure is given as a SMILES string. Records with an inconclusive call do not appear. The source made the active and inactive calls.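 Rule for the calls, unless noted: active = compounds whose dose series gives a full or clear partial fitted curve of increased nuclear translocation; inconclusive = weak partial curve or effect only at the top dose; inactive = no dose-dependent translocation response.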 Some results are limits rather than exact numbers.

Tested on in one experiment: not listed separately
Briefly: Stat Signaling Pathway (AID 446; active = well fitted curve in either direction with a large enough effect, not every such curve was filed as active;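 note: ME-180 cervical cancer cells given 40 pM IL-6 alongside compound; SIE-controlled beta-lactamase reporter measured as 460/530 nm FRET emission ratio; % is set by controls: 0 for no effect and ±100 for the full control effect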). The note with it: ME-180 SIE beta-lactamase reporter, IL-6 stimulated, 5 h; at 17.2 µM (top of the series) unless noted. The gist of the method: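 ME-180 cells carrying a SIE-driven beta-lactamase reporter are stimulated with 40 pM IL-6 for 5 h at 37C in the presence of compound. The 460/530 nm FRET substrate ratio is read after 2.5 h at RT. Data are normalised to 300 pM IL-6 and to 125 nM JAK inhibitor controls.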
For `Cc1c(/C(O)=C2/C(=O)C(=O)N(CCN3CCOCC3)C2c2cccnc2)cnn1-c1ccccc1` (stereo unspecified), the activity, negative = inhibition was -0.626% (inactive). In the case of `COC(=O)Cn1cc(C(=O)OC)cc(Br)c1=O`, the activity, negative = inhibition was -0.311% (inactive). Still for that read-out and setting: the result for `COc1ccc(CCn2c(C)ccc2C)cc1OC` reads -7.94% (inactive); that for `Cc1cc(C(=O)O)c(CSc2ncn[nH]2)o1`, 8.82% (inactive); that for `Cc1cc(C)nc(N(C#N)S(=O)(=O)c2ccccc2Cl)n1`, -19.9% (inactive). Same read-out and setting: the result for `S=C(N=Nc1ccccc1)NNc1ccccc1` reads -0.775% (inactive); that for `OCCOCCNc1ncnc2c1cnn2-c1ccc(Cl)cc1`, 4.43% (inactive). The same measure, in the same setting: the result for `CC(=O)C1=C(O)C(=O)N(c2cccc(C(=O)O)c2)C1c1ccccc1F` (stereo unspecified) reads 10.6% (inactive); that for `Cn1ncc(N=Cc2ccccc2O)c1C(=O)N1CCOCC1`, -4.13% (inactive). `CSC1=C(C#N)C(C)CC(=O)N1` (stereo unspecified): the activity, negative = inhibition was 3.87% (inactive). `Cc1ccc(C2CC(c3cccs3)n3nc(N)nc3N2)cc1` (stereo unspecified): the activity, negative = inhibition is 3.76% (inactive). Same read-out and setting: the result for `Cc1cc(C)n(C(=O)CSc2nc3ccccc3o2)n1` reads 2.26% (inactive). The same measure, in the same setting: the result for `Cc1cc(C)n(-c2ncnc3sc(C)c(C)c23)n1` reads 6.68% (inactive); that for `CN(C)c1nc2n(c(=S)n1)CCS2`, -7.31% (inactive); that for `CCc1nc(N2CCN(C(=O)c3ccccc3)CC2)c(C#N)c2c1COC(C)(C)C2`, -14% (inactive). The same measure, in the same setting: the result for `Cc1cc(=O)[nH]c(COc2ccccc2)n1` reads -2.52% (inactive); that for `O=C(CN1C(=O)c2ccccc2S1(=O)=O)NCCSCc1ccco1`, -4.36% (inactive); that for `CC(=O)N=C(N)Sc1nc2ccccc2[nH]1`, 1.5% (inactive).

On to `N#CCCSCc1ccc(OCC(=O)O)cc1`, for which the activity, negative = inhibition was 0.185% (inactive). The same measure, in the same setting: the result for `c1ccc(OCc2nn3c(-c4cccnc4)nnc3s2)cc1` reads -4.47% (inactive).

Consider `CCOC(=O)c1ccc(N2CC(O)=C(c3nc4ccccc4c(=O)[nH]3)C2=N)cc1`, for which the activity, negative = inhibition is -21.7% (inactive). On the same count and under the same terms, next, `Cc1cc(C)c2c(N)c(C(=O)c3ccccc3)oc2n1`: -8.9% (inactive).

In another experiment the target is Glucocorticoid receptor (Homo sapiens) (UniProt P04150). The experiment can be described thus: GR-GFP Redistribution (AID 450). Note: potency is the fitted concentration of half-maximal effect. The note with it: U2OS GR-GFP nuclear translocation, laser cytometry, 2 h; series mostly up to 20.6 µM.
Sequence of Glucocorticoid receptor (Homo sapiens) (P04150 whole entry, looked up): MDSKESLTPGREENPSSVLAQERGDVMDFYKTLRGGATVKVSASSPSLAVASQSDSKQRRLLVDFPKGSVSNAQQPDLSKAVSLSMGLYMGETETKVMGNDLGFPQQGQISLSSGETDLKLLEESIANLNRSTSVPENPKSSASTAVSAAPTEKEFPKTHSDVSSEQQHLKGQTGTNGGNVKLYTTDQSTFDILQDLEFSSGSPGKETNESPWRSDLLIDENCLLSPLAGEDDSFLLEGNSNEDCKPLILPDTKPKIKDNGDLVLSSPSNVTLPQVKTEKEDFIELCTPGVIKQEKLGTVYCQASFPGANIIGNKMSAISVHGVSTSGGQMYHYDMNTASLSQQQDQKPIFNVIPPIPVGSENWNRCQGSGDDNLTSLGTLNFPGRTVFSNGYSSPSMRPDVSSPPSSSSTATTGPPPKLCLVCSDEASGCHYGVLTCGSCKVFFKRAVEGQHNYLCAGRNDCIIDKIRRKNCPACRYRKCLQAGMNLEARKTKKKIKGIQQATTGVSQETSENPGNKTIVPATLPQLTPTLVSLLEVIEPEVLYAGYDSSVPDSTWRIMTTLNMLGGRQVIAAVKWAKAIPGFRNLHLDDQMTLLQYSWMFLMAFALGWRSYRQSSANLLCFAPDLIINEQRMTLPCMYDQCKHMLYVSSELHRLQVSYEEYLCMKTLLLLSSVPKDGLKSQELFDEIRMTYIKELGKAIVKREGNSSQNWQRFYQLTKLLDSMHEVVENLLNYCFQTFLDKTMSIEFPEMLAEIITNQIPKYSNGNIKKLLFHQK
On to `COc1ccc2c(c1)[nH]c1c(=O)n(CCN(C)C)cnc12`, for which the Potency is > 20.6 µM (inactive).

Take `O=C(O)c1ccc(C2CCCCC2)cn1`: the Potency is > 20.6 µM (inactive). On the same count and under the same terms, the result for `CCOC(=O)CC1=C(C(=O)OCC)C(c2cc(OC)c(OC)cc2OC)C(C#N)=C(N)O1` (stereo unspecified) reads > 20.6 µM (inactive); that for `CC(C)(C)NCc1cc2ccccc2[nH]c1=O`, > 20.6 µM (inactive); that for `O=C(O)CCCCCN1C(=O)CCC1=O`, > 20.6 µM (inactive). On the same count and under the same terms, next, `O=C(Cc1ccc(Cl)cc1)Nc1cccc(-c2nnc(-c3ccco3)o2)c1`: > 20.6 µM (inactive).

`COC(=O)CC(=O)Cc1nc(N)nc(Nc2ccc(C)c(C)c2)n1`: the Potency was > 20.6 µM (inactive). In the case of `O=C(NCCO)c1cccc2c1C(=O)c1ccccc1-2`, the Potency was > 20.6 µM (inactive). On the same count and under the same terms, the result for `COc1ccc(C2C=C(c3ccc(Cl)cc3)Nc3nc(NC(C)=O)nn32)cc1` (stereo unspecified) reads > 20.6 µM (inactive); that for `Cc1ccc(S(=O)(=O)NC(=O)NCc2ccc3c(c2)OCO3)cc1`, > 20.6 µM (inactive); that for `COC(=O)c1ccc(CN(C(C)=O)c2ccccc2)o1`, > 20.6 µM (inactive).

On to `CCC(=O)Nc1ccc(-c2nnc(-c3ccccc3)o2)cc1`, for which the Potency was > 20.6 µM (inactive). On the same count and under the same terms, next, `O=C(NCCOCCOCCNC(=O)c1cccnc1)c1cccnc1`: > 20.6 µM (inactive). Still for that read-out and setting: next, `COc1cc(OC)cc(C(=O)N2CCC(N3CCN(c4ccccc4)CC3)CC2)c1`: > 20.6 µM (inactive); `COc1cccc(C(=O)N2CCN(S(=O)(=O)Cc3ccccc3)CC2)c1OC`: > 20.6 µM (inactive); `Cc1nc2c(o1)CCc1ccccc1C2N1CCN(C)CC1` (stereo unspecified): > 20.6 µM (inactive). Still for that read-out and setting: next, `Cc1cc(COc2ccccc2OCCN2CCN(C)CC2)no1`: > 20.6 µM (inactive).

Consider `Cc1c(/C(O)=C2/C(=O)C(=O)N(CCN3CCOCC3)C2c2cccnc2)cnn1-c1ccccc1` (stereo unspecified), for which the Potency was > 20.6 µM (inactive). `COC(=O)Cn1cc(C(=O)OC)cc(Br)c1=O`: the Potency was > 20.6 µM (inactive).

`COc1ccc(CCn2c(C)ccc2C)cc1OC`: the Potency was > 20.6 µM (inactive). Turning to `Cc1cc(C(=O)O)c(CSc2ncn[nH]2)o1`, the Potency was > 20.6 µM (inactive). Same read-out and setting: next, `Cc1cc(C)nc(N(C#N)S(=O)(=O)c2ccccc2Cl)n1`: > 20.6 µM (inactive). As for `S=C(N=Nc1ccccc1)NNc1ccccc1`, the Potency is > 20.6 µM (inactive). On the same count and under the same terms, next, `OCCOCCNc1ncnc2c1cnn2-c1ccc(Cl)cc1`: > 20.6 µM (inactive).
